High-throughput results from PubChem.
Only some compounds are listed: those with a hit (about 12% of all), similar ones and a draw of the others.
HP1b binding inh: blocks HP1-beta chromodomain binding to methylated histone tails. AlphaScreen HP1-beta / biotin-H3K9me3 peptide binding. Potency, µM (doses to about 114 µM), without a hit: at the top dose activity change, negative = inhibition, hits mostly inhibitors. hit rate 0.56% among 390,000; note: nearly all actives have a fitted effect of over 70% in size
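AlphaScreen: HP1-beta (50 nM) preformed 30 min with biotin-H3(1-18)K9me3 peptide (50 nM) in PBS pH 7.4, 0.01% Tween-20. Compound added for 30 min at RT, then streptavidin donor/nickel chelate acceptor beads (10 ug/mL) for 30 min.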
L3MBTL1 inh: blocks human L3MBTL1. AlphaScreen L3MBTL1–H3K9me1 peptide binding. Potency, µM (series often up to 57.1 µM), for the others: at the top dose activity, negative = inhibition, hits mostly inhibitors. AID 485360. Q9Y468. hit rate 0.66% among 230,000; note: % is set by controls: 0 for no effect and ±100 for the full control effect; nearly all actives have a fitted effect of over 60% in size
Target sequence (Q9Y468 whole entry, looked up): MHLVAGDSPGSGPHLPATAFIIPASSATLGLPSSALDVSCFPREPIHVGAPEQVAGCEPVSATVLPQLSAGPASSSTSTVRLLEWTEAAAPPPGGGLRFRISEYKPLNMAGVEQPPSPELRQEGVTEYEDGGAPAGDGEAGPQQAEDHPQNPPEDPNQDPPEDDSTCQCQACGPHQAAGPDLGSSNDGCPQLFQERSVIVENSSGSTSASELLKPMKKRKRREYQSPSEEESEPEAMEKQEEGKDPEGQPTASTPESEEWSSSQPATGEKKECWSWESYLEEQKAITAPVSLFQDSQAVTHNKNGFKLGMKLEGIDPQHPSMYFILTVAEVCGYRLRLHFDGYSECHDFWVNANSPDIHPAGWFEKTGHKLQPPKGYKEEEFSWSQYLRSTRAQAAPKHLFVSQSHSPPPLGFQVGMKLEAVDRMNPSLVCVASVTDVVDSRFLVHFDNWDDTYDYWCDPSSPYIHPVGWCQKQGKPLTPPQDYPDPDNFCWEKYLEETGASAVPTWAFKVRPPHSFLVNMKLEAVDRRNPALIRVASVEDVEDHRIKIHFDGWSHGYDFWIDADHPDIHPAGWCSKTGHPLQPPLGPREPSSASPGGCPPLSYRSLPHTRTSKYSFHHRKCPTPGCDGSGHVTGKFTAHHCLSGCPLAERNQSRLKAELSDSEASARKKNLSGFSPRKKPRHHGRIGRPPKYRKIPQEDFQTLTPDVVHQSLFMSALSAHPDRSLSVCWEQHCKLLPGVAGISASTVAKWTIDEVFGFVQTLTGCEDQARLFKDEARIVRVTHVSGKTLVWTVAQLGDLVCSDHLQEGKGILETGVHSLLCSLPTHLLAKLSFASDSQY
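AlphaScreen assay: L3MBTL1 (50 nM final) was preincubated 30 min at room temperature with biotinylated H3(1-15)K9me1 peptide (75 nM final), then 30 min with library compounds; streptavidin donor and nickel chelate acceptor beads (10 ug/mL final) added, 30 min dark.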
Sfp inh: Sfp phosphopantetheinyl transferase inhibition; hit rate 3.5% among 310,000; Biochemical Sfp PPTase activity, qHTS; Potency, µM, for inactives: largest response in the series, negative = inhibition, usual class: inhibitors; Q9F4F7;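 note: the enzyme is Sfp with the accession as filed and its product quenches rhodamine fluorescence; 0% = enzyme reaction without inhibitor and -100% = no enzyme wells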
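Fluorescence-quenching assay with 15 nM Sfp, 5 uM rhodamine-CoA and 12.5 uM BHQ-2-labelled ybbR peptide in pH 7.6 Hepes/MgCl2 buffer. Enzyme was pre-incubated with compound for 15 min at room temperature. Rate was taken from the 30-min fluorescence change (525/598 nm).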
JMJD2A Tudor inh: JMJD2A Tudor domain (human) inhibition; O75164; hit rate 4.4% among 390,000; Potency, µM (doses to about 114 µM), without a hit: at the top dose activity change, negative = inhibition, actives largely listed as inhibitors; AID 504339; AlphaScreen JMJD2A-Tudor / H3K4me3 peptide binding; note: % is set by controls: 0 for no effect and ±100 for the full control effect; nearly all actives have a fitted effect of over 50% in size
BAZ2B block: inhibitors of human BAZ2B bromodomain; Q9UIF8; AlphaScreen BAZ2B-H3K14Ac peptide displacement; Potency, µM (titrated, usually from 114 µM), for the others: at the top dose activity change, negative = inhibition, most hits filed as inhibitors; hit rate 4.4% among 360,000; AID 504333; note: % is set by controls: 0 for no effect and ±100 for the full control effect; nearly all actives have a fitted effect of over 60% in size
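Protein-peptide AlphaScreen: BAZ2B 50 nM, b-H3K14Ac 50 nM, 1x PBS pH 7.4 + 0.01% Tween-20. Preincubation 30 min RT; cpd 30 min RT (top 110 uM); beads 20 min RT, light-protected.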
G9a block: inhibitors of human histone lysine methyltransferase G9a | AID 504332 | G9a H3K9 monomethylation, AlphaScreen, 2 h | Potency, µM (doses to about 102 µM), for the others: at the top dose activity, negative = inhibition, actives largely listed as inhibitors | Q96KQ7 | hit rate 8.8% among 350,000; note: % is set by controls: 0 for no effect and ±100 for the full control effect; nearly all actives have a fitted effect of over 75% in size
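Chemiluminescent proximity detection of H3K9 monomethylation, read after 10 min bead incubation in the dark. Reaction: 20 nM G9a, 500 nM biotin-H3K9 peptide, 20 uM SAM cofactor, 2 h, room temperature, following 15 min enzyme-compound preincubation.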
* = called active by the depositor; u = inconclusive; x = no result shown; ! = not active in a repeat; [ ] = another dose, or the depositor's remark. Calls come from the whole dose curve; as a rule, active = well fitted curve in the direction sought with a large enough effect; inconclusive = small, poorly fitted or top-dose-only effect, or another doubt; inactive = no such curve, though single readings can be large; an effect the other way counts as inactive or inconclusive. Potency is the fitted concentration of half-maximal effect.

SMILES	HP1b binding inh	L3MBTL1 inh	Sfp inh	JMJD2A Tudor inh	BAZ2B block	G9a block
COCCCNC(=O)c1c(NC(=O)Cc2coc3cc(C)cc(C)c23)sc2c1CCCC2	24%	x	x	-11%	-12%	-9%[59 µM]
CC(C)N=c1scc(-c2ccco2)n1/N=C/c1ccc(O)c(O)c1	u	u	u	40µM*	32µM*	u
Cc1ccc(C)c(N2CCN(c3ccc([N+](=O)[O-])cn3)CC2)c1	11%	x	-4%	-32%	-11%	5%
CC(C)C[C@H](NC(=O)[C@H](Cc1ccccc1)NC(=O)[C@H](Cc1ccccc1)NC(=O)[C@@H](N)CO)C(=O)N[C@@H](CCCN=C(N)N)C(=O)N[C@@H](CC(N)=O)C(=O)O	x	x	-2%	x	x	x
CC(C)(C)c1ccc(C(=O)NNC(=O)c2ccc(Cl)cc2)cc1	40%	3%	14%	1%	1%	-5%[59 µM]
C[C@H](NC(=O)c1cc2c(cn1)[nH]c1ccccc12)C(=O)O	28µM*	x	8.9µM*	45µM*	50µM*	1.4µM*
O=C(Oc1ccc(-c2cnc3ccccc3n2)cc1)c1cc([N+](=O)[O-])ccc1Cl	16%	6%	-14%	-4%	-12%	28µM*
CCn1c(C)c(C)c2cc(C(=O)NCCCN3CCCC3)ccc21	3%	x	-4%	50µM*	-18%[57.1 µM]	56µM*
O=C1CC(c2ccc(O)c(O)c2)Oc2c1ccc(O)c2O (configuration not stated)	u	x	56µM*	8.9µM*	10µM*	-190%[59 µM]
COc1cc(C2C3=C(CC(C)(C)CC3=O)OC(N)=C2[N+](=O)[O-])ccc1O (configuration not stated)	41%	1%	2%	-7%	11%	50µM*
Cc1nnc(SCc2cc(=O)n3c(C)cccc3n2)s1	27%[57 µM]	x	x	12%	6%	-2%[59 µM]
COC(=O)C1=C(C(=O)OC)[C@@H]2Nc3ccccc3[C@@]23C[C@@H](C(=O)OC)N(S(=O)(=O)c2ccc(C#N)cc2)C3=N1	x	x	-6%	x	x	x
O=C(CCCSc1nc2ccccc2[nH]1)NCc1ccc(Cl)cc1	43%	13%	15%	-17%	-2%	10µM*
Cc1ccc(NC(=S)N(CCN2CCOCC2)Cc2ccccc2F)cc1	33%	-23%	10%	3%	-16%	22%[12.7 µM]
CC(=O)N1CC=C2C(C#N)=C(N)C(C#N)(C#N)C(C)C2C1 (configuration not stated)	46%	-28%[11.4 µM]	-5%	-12%	-7%	u
Nc1ccccc1C(=O)CC(N)C(=O)O (configuration not stated)	x	x	100µM*!	x	x	x
COc1ccc(C(=O)Nc2cc(C)on2)cc1[N+](=O)[O-]	20%	x	-6%	-3%	9%	48%
COc1ccc(N(C(=O)C(C)C)S(=O)(=O)c2cccs2)cc1	15%	x	0%	-23%	0%	18%
CC(=O)OCOC(=O)CN(CC(=O)OCOC(C)=O)c1ccccc1OCCOc1ccccc1N(CC(=O)OCOC(C)=O)CC(=O)OCOC(C)=O	x	x	89µM*	x	x	2%[59 µM]
COc1ccccc1N1CCN(S(=O)(=O)c2cc3c(cc2C)NC(=O)CO3)CC1	18%	1%	4%	-31%	-29%	79µM*
Cc1ccc(CCNC(=O)CCn2nc(-c3ccc(Cl)cc3)ccc2=O)cc1	28%	x	x	-13%	-1%	-4%[59 µM]
O=S(=O)(O)c1cc(O)c(N=Nc2ccc(O)cc2O)c2ccccc12	u	x	x	3.5µM*	x	x
CCOc1ccc(-c2cn3c(n2)sc2cc(C(=O)NCCCc4ccccc4)ccc23)cc1	39%	x	x	4%	-16%	22µM*
